Experimental data: ChEMBL document CHEMBL1961873, “Compounds: GSK PKIS; Assays: Nanosyn kinase panel” (2012)

Key:
[1] = target: T1, Ephrin type-B receptor 2 (Homo sapiens) (UniProt P29323); conditions: at 1 µM
T1 sequence (whole entry): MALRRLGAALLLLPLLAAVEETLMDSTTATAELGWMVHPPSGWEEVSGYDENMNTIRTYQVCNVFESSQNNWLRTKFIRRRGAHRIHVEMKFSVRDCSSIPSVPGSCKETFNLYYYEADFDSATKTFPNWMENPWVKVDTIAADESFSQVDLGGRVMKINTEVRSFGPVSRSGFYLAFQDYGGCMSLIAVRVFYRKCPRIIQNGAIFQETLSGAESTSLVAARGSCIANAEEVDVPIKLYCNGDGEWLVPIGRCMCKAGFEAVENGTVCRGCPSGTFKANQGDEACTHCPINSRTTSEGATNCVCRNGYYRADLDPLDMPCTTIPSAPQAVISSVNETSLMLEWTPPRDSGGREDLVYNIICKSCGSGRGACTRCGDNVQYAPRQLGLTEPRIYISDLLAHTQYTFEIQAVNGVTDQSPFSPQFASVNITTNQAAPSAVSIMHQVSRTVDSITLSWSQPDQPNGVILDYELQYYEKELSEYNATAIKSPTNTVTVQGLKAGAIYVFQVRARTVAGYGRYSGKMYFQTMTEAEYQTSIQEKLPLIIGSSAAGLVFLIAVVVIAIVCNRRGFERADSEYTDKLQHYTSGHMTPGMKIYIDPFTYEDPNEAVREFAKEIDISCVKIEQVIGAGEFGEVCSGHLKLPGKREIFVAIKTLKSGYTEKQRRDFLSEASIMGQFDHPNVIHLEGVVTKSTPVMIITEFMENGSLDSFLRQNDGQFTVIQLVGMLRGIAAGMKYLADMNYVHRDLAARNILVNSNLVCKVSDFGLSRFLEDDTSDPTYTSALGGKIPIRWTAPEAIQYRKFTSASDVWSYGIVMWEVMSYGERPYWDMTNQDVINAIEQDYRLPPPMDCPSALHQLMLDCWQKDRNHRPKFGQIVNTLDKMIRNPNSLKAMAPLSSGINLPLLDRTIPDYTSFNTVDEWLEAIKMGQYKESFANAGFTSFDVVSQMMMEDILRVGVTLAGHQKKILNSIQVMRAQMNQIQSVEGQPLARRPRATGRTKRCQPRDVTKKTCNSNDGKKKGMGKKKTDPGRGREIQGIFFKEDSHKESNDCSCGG

[2] = target: T2, Ephrin type-B receptor 3 (Homo sapiens) (UniProt P54753); conditions: at 0.1 µM
T2 sequence (whole entry): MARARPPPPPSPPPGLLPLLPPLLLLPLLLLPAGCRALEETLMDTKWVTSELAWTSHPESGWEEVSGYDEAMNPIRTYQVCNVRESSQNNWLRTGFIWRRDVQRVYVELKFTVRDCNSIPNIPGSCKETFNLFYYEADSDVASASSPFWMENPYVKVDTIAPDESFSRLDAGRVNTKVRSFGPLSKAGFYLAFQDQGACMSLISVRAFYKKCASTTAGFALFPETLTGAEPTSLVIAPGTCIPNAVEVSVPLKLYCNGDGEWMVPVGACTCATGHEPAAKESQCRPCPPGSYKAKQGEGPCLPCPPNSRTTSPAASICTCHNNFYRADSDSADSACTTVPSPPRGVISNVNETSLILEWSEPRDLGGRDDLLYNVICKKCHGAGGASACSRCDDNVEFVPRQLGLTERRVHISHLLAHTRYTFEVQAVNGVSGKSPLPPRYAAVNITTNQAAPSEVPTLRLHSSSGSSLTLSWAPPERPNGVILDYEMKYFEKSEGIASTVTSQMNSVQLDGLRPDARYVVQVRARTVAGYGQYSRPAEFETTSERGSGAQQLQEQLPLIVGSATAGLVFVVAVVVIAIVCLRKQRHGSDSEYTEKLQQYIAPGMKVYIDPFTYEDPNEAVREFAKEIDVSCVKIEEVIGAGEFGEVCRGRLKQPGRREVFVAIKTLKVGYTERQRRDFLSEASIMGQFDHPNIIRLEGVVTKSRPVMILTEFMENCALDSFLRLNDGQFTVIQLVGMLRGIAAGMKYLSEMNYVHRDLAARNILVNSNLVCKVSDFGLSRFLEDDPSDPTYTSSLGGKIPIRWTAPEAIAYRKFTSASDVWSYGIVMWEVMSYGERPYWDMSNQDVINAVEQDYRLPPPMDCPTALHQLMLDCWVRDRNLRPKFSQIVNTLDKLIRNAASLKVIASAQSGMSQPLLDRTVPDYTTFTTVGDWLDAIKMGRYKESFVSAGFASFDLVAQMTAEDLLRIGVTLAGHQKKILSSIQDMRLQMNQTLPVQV

[3] = target: T2, Ephrin type-B receptor 3 (Homo sapiens); conditions: at 1 µM
[4] = target: T3, Ephrin type-B receptor 4 (Homo sapiens) (UniProt P54760); conditions: at 0.1 µM
T3 sequence (whole entry): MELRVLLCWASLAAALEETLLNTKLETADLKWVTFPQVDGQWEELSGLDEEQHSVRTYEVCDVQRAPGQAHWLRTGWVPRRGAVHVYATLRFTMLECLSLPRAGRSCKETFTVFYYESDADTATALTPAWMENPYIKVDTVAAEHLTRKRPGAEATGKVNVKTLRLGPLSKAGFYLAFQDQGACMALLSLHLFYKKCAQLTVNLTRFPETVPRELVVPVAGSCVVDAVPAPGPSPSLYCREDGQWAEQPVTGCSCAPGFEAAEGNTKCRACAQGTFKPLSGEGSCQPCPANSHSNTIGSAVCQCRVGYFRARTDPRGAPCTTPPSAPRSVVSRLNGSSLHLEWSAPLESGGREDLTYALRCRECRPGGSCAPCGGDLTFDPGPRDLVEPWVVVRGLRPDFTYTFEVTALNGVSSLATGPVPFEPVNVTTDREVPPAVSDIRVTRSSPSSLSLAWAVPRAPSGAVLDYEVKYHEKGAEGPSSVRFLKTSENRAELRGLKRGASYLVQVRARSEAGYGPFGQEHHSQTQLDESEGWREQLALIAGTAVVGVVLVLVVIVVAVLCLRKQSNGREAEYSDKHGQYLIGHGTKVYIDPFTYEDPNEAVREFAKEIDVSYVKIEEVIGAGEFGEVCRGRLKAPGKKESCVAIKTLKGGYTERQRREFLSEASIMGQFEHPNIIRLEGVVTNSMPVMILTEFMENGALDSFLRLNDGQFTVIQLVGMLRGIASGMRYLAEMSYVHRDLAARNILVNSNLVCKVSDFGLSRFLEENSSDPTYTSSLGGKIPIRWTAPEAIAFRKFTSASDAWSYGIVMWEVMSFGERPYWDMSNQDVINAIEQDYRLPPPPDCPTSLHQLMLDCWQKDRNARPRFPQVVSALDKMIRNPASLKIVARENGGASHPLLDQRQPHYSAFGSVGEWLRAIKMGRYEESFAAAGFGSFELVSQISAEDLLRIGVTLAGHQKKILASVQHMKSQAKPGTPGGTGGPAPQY

[5] = target: T3, Ephrin type-B receptor 4 (Homo sapiens); conditions: at 1 µM
[6] = target: Receptor tyrosine-protein kinase erbB-2 (Homo sapiens) (UniProt P04626); conditions: at 0.1 µM
Chain of Receptor tyrosine-protein kinase erbB-2 (Homo sapiens) (P04626 whole entry): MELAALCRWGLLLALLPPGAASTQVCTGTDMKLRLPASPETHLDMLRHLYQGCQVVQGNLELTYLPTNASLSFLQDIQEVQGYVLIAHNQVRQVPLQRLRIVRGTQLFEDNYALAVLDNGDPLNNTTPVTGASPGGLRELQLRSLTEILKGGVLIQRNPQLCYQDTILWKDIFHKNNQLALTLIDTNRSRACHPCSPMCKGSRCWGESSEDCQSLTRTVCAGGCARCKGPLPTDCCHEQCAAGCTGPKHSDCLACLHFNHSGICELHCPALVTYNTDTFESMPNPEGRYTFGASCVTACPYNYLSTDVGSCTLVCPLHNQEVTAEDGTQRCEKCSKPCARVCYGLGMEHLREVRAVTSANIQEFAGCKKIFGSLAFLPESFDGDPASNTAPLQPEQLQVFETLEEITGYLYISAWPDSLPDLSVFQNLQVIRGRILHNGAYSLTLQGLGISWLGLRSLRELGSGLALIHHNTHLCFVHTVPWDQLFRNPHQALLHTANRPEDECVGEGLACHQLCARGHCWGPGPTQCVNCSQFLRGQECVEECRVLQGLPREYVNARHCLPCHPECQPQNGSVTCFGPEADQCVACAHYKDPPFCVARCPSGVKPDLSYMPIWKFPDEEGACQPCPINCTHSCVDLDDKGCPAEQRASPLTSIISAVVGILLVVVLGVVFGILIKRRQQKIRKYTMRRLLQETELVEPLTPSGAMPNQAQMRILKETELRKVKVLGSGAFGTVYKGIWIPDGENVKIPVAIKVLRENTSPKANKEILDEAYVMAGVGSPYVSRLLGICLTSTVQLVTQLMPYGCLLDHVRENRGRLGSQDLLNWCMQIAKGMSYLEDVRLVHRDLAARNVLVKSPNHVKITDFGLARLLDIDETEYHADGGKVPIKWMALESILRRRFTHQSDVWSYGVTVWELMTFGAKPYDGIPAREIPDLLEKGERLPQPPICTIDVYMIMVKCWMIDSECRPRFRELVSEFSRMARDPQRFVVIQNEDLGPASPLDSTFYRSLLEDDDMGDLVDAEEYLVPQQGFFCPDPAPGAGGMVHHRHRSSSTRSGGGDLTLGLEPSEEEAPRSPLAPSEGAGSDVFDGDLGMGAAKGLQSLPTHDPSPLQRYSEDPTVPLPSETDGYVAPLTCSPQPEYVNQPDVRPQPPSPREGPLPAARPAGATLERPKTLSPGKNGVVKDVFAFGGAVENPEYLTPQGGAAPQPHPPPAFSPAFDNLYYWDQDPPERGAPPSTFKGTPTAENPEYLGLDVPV

[7] = target: Receptor tyrosine-protein kinase erbB-2 (Homo sapiens) (UniProt P04626); conditions: at 1 µM
[8] = target: Receptor tyrosine-protein kinase erbB-4 (Homo sapiens) (UniProt Q15303); conditions: at 0.1 µM
Chain of Receptor tyrosine-protein kinase erbB-4 (Homo sapiens) (Q15303 whole entry): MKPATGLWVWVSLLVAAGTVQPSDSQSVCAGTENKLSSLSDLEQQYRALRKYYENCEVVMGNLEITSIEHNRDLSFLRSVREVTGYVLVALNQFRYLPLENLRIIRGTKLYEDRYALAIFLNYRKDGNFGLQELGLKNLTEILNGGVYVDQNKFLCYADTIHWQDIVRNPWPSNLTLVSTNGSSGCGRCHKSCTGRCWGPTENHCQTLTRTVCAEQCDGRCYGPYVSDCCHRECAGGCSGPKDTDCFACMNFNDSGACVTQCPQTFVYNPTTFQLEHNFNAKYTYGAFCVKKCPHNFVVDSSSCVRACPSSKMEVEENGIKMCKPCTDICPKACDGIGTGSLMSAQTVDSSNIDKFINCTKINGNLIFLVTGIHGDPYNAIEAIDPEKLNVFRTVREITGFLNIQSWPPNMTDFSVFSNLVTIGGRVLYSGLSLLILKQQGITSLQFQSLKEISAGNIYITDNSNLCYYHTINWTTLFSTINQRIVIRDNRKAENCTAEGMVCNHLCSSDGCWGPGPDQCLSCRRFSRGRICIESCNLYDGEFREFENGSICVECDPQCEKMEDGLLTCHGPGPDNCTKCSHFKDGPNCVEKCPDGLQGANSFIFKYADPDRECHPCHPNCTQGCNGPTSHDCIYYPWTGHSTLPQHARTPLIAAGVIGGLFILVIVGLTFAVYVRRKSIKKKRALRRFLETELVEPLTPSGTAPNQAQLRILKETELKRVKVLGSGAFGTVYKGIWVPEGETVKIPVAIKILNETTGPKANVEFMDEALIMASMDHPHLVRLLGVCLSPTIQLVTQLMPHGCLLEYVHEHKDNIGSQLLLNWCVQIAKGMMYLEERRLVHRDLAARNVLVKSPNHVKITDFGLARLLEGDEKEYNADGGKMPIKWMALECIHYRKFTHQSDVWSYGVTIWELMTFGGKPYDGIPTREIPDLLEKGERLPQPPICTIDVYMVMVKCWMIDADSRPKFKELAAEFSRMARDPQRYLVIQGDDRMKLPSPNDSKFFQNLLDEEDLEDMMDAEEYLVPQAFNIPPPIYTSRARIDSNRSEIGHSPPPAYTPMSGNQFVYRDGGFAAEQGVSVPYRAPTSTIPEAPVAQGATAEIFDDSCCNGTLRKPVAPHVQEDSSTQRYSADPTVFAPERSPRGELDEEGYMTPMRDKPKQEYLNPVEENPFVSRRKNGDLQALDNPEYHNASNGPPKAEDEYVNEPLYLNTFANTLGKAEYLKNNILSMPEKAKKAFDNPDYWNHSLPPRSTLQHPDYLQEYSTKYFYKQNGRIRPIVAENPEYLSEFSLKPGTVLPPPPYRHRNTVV

[9] = target: Receptor tyrosine-protein kinase erbB-4 (Homo sapiens) (UniProt Q15303); conditions: at 1 µM
[10] = target: Tyrosine-protein kinase Fer (Homo sapiens) (UniProt P16591); conditions: at 0.1 µM
Chain of Tyrosine-protein kinase Fer (Homo sapiens) (P16591 whole entry, looked up): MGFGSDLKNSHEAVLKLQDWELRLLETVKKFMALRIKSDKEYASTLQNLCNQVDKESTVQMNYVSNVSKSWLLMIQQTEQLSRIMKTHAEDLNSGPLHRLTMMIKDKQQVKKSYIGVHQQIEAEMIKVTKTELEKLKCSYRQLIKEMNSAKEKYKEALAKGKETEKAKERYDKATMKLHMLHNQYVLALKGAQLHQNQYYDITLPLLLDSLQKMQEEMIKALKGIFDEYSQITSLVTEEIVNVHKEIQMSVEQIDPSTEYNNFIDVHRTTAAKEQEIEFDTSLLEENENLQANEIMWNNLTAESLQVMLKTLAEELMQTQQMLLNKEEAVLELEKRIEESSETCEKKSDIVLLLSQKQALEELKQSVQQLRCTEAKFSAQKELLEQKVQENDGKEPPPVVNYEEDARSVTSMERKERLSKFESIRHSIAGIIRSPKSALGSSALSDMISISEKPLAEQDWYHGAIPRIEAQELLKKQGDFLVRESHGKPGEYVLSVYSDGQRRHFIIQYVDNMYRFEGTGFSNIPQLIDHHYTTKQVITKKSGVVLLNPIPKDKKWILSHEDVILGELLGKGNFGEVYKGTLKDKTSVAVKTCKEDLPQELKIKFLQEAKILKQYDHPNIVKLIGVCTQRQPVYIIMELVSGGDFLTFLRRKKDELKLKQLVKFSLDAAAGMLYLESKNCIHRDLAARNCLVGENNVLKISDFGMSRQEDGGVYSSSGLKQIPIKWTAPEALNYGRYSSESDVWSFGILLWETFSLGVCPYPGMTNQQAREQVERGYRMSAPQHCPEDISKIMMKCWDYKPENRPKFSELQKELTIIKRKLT

[11] = target: Tyrosine-protein kinase Fer (Homo sapiens) (UniProt P16591); conditions: at 1 µM
[12] = target: Tyrosine-protein kinase Fes/Fps (Homo sapiens) (UniProt P07332); conditions: at 0.1 µM
Chain of Tyrosine-protein kinase Fes/Fps (Homo sapiens) (P07332 whole entry): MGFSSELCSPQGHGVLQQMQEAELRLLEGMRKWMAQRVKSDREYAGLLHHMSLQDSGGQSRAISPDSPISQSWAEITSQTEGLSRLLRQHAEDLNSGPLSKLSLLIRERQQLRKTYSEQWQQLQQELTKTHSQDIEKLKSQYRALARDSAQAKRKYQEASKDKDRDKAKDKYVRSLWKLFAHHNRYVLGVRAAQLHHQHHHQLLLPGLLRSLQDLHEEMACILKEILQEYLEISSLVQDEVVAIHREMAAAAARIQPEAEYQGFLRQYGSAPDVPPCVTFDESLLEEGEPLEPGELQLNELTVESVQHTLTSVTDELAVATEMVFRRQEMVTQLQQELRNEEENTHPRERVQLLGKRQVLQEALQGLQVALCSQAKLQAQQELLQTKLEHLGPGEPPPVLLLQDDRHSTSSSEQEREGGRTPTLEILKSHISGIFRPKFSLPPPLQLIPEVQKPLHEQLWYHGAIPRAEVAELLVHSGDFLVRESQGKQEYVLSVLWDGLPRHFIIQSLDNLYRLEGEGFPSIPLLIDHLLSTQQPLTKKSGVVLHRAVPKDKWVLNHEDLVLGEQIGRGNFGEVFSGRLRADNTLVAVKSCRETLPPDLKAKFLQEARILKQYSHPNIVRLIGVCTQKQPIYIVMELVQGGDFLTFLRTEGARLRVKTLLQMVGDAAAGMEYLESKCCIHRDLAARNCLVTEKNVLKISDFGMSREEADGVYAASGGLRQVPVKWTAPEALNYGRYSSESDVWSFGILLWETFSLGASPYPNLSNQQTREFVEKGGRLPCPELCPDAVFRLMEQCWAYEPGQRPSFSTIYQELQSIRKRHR

[13] = target: Tyrosine-protein kinase Fes/Fps (Homo sapiens) (UniProt P07332); conditions: at 1 µM
[14] = target: Fibroblast growth factor receptor 1 (Homo sapiens) (UniProt P11362); conditions: at 0.1 µM
[15] = target: Fibroblast growth factor receptor 1 (Homo sapiens) (UniProt P11362); conditions: at 1 µM
[16] = target: Fibroblast growth factor receptor 2 (Homo sapiens) (UniProt P21802); conditions: at 0.1 µM
Chain of Fibroblast growth factor receptor 2 (Homo sapiens) (P21802 22-821 limits assumed): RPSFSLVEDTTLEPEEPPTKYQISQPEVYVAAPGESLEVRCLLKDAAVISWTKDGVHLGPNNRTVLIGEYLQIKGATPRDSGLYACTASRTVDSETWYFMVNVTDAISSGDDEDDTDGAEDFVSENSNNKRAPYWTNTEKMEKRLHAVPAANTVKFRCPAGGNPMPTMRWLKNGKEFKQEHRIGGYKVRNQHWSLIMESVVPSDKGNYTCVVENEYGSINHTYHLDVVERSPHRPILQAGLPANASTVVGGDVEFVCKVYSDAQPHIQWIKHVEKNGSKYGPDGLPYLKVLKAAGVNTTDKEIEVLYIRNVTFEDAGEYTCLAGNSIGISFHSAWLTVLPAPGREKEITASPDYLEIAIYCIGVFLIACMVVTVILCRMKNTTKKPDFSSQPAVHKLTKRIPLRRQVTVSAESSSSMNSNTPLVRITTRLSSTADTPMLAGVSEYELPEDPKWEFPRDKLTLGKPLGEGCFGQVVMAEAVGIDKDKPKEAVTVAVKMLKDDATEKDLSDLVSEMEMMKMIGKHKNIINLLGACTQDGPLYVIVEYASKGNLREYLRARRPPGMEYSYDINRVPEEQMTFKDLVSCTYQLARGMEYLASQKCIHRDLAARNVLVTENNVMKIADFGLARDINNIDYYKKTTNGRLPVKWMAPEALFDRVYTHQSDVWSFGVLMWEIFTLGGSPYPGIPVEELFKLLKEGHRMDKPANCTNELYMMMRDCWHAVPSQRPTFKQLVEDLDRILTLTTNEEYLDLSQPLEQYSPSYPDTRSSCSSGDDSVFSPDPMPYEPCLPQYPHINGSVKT

[17] = target: Fibroblast growth factor receptor 2 (Homo sapiens) (UniProt P21802); conditions: at 1 µM
[18] = target: Fibroblast growth factor receptor 3 (Homo sapiens) (UniProt P22607); conditions: at 0.1 µM
[19] = target: Fibroblast growth factor receptor 3 (Homo sapiens) (UniProt P22607); conditions: at 1 µM
[20] = target: Fibroblast growth factor receptor 4 (Homo sapiens) (UniProt P22455); conditions: at 0.1 µM;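 further: values are mean percent inhibition of FGFR4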

Structure (SMILES) | inhibition [1] [%] | inhibition [2] [%] | inhibition [3] [%] | inhibition [4] [%] | inhibition [5] [%] | inhibition [6] [%] | inhibition [7] [%] | inhibition [8] [%] | inhibition [9] [%] | inhibition [10] [%] | inhibition [11] [%] | inhibition [12] [%] | inhibition [13] [%] | inhibition [14] [%] | inhibition [15] [%] | inhibition [16] [%] | inhibition [17] [%] | inhibition [18] [%] | inhibition [19] [%] | inhibition [20] [%]
Cc1nnc(-c2ccc(C)c(-c3ccc(C(=O)NCc4ccc(Cl)cc4)cc3)c2)o1 | 2.23 | 1.15 | -1.34 | -0.5 | -2.62 | 5.39 | 4.99 | 3.42 | 7.48 | 3.34 | 3.71 | 2.32 | 1.83 | -2.72 | -1.85 | 0.07 | 11.1 | 1.78 | -1.81 | 
CCC(=O)Nc1ccc(C)c(-c2ccc(C(=O)NCC3CC3)cc2)c1 | 7.83 | 2.63 | 4.65 | 0.55 | 1.51 | 2.99 | 3.96 | 9.79 | 13.9 | -0.76 | 1.35 | 3.63 | 2.61 | 2.39 | 4.4 | 3.64 | 5.39 | 2.42 | 2.89 | 2.19
O=C(Nc1n[nH]c2nc(-c3ccco3)ccc12)C1CC1 | 12.7 | 3.53 | 2.4 | 0.45 | 4.02 | 0.39 | 0.71 | 2.93 | 2 | 0.52 | 2.89 | 1.02 | 1.51 | 2.13 | 2.39 | -0.33 | 5.26 | 1.13 | 3.83 | 2.11
Fc1ccc(-c2c(-c3ccncc3)nc3n2CCS3)cc1 | 6.7 | 1.23 | 1.23 | -4.56 | -2.17 | 1.03 | 0.17 | 2.91 | 4.97 | 0.77 | 1.89 | 1.15 | 0.99 | -4.25 | 0.23 | -1.78 | 0.6 | 1.37 | 1.47 | -6.43
c1ccc(Oc2ccc(Nc3ncc(-c4ccccc4)o3)cc2)cc1 | 9.65 | 2.67 | 0.66 | 2.42 | 0.76 | -0.01 | 1.41 | 4.29 | 5.09 | 2.19 | 1.64 | 0.55 | 0.4 | -1.76 | 2.11 | 1.12 | 3.49 | 4.41 | 4.9 | 2.77
Fc1ccc(-c2ncn(C3CCNCC3)c2-c2ccnc(Oc3ccc(F)c(F)c3)n2)cc1 | 8.76 | -0.46 | 1.58 | -4.11 | 0.57 | 3.82 | 3.63 | 1.82 | 5.03 | 1.43 | 3.96 | 2.73 | 2.2 | -3.39 | 0.21 | 0.37 | 2.12 | 0.74 | 2.67 | -2.57
Fc1ccc(-c2ncn(CCCN3CCOCC3)c2-c2ccncc2)cc1 | -5.28 | 2.51 | -2.79 | 0.93 | -0.14 | -0.2 | -6.58 | 4.44 | 4.14 | 0.26 | -1.08 | -0.1 | -0.6 | 0.01 | -2.73 | -1.34 | 2.45 | 0.86 | 2.18 | -3
COc1cc(Nc2ncc3c(C)nc(-c4cccc(C(F)(F)F)c4)n3n2)cc(OC)c1OC | 57.1 | 6.46 | 3.53 | 5.85 | 31.1 | 0.82 | 3.68 | 5.34 | 8.32 | 3.27 | 16.6 | 2.74 | 4.66 | 0.79 | 3.96 | 1.87 | 10.6 | 3.25 | 4.79 | 0.66
Cc1ccc(NC(=O)c2ccoc2)cc1-c1ccc(C(=O)NCC2CC2)cc1 | 5.88 | 3.21 | 3.35 | 0.88 | 0.82 | 5.47 | 5.7 | 8.06 | 10.6 | 0.47 | -0.39 | 2.83 | 1.55 | 11.2 | 3.99 | 0.64 | 3.44 | 2.69 | 5.14 | 1.47
C[C@@H](Oc1cc(-n2cnc3ccc(OC4CCN(C)CC4)cc32)sc1C(N)=O)c1ccccc1Cl | 7.99 | -1.42 | -0.38 | -3.06 | -1.28 | 2.36 | 2.65 | 1.1 | 6.83 | 3.05 | 3.96 | 2.48 | 3.52 | 2.78 | 9.26 | 4.51 | 8.58 | 4.86 | 9.86 | -0.28
NS(=O)(=O)c1ccc(N/N=C2\C(=O)Nc3ccc(-c4cnco4)cc32)cc1 | 7.61 | -2.23 | -3.53 | -2.49 | -0.26 | 4.9 | 13.6 | 5.79 | 14.2 | 1.03 | 0.94 | 0.3 | 0.19 | -2.98 | 2.6 | -0.2 | 15.2 | -0.63 | 10.1 | -3.55
O=C(Nc1ccc(Oc2ccc3[nH]c(NC(=O)c4ccccc4)nc3c2)cc1)Nc1cc(C(F)(F)F)ccc1F | 61.8 | 5.05 | 8.33 | 3.63 | 27.5 | 2.77 | 4.41 | 6.9 | 9.12 | 1.59 | 7.9 | 2.28 | 2.49 | 2.35 | 6.8 | 2.19 | 18.8 | 7.91 | 6.31 | -0.39
COc1ccc2cc(-c3c(-c4ccncc4)nc(-c4ccc([S+](C)[O-])cc4C)n3C)ccc2c1 (centres undefined) | 19.7 | 4.06 | 14.6 | 4.17 | 22.5 | 1.42 | 5.05 | 9.39 | 37.1 | 1.31 | 3.2 | -0.52 | -1.2 | -0.12 | 2.93 | -0.56 | 2.09 | 1.3 | 3.02 | 2.92
